Assay outcomes as filed in PubChem.
Compounds with a hit are over-represented: about 13% of the library has one in this group of screens.
Marburg entry inh: inhibitors of Marburg virus binding or cell entry | Marburg virus pseudotyped entry inhibition, cell reporter | Potency, µM (highest dose often 37.8 µM), for inactives: top-dose activity change, negative = inhibition, most hits filed as inhibitors | 1.8% of 300,000 active | AID 540276; calls by dose curve; tested in HEK293 cells; further: potency means the concentration at half of the fitted maximal effect; on the % scale 0 is the no-effect control and ±100 the full control effect
Shiga inhibitor: Shiga toxin inhibition; Vero cells, Shiga toxin protein synthesis inhibition reporter; inhibition, % at 38.7 µM; 9.2% of 290,000 active; in the data active means inhibition mostly above about 28%, no sharp cut-off; inactive means mostly below about 43%; further: 0% is about no effect
HCV inhibitor: blocks hepatitis C virus. AID 651820. Huh7.5.1 HCVcc-Cre infection, luciferase reporter, 44 h. Potency, µM (doses to about 41.8 µM), for the others: at the top dose activity change, negative = inhibition, most hits filed as inhibitors. 3.4% of 340,000 active; active means well fitted inhibition curve with a large enough effect; inconclusive means small, poorly fitted or top-dose-only effect, or another doubt; inactive means no such curve, though single readings can be large or run the other way; further: potency means the concentration at half of the fitted maximal effect; on the % scale 0 is the no-effect control and ±100 the full control effect
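Compounds are dispensed onto cells plated 4 h earlier at 1,000 per well, with HCVcc-Cre virus (about 0.5 moi) added next. Following 44 h of culture, luminescent signal is measured for 15 sec after 15 min with substrate at room temperature.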
LASV entry inh: inhibitors of Lassa virus binding or cell entry. Lassa virus pseudotype entry inhibition, cell reporter. Potency, µM (highest dose often 37.9 µM), without a hit: top-dose activity change, negative = inhibition, actives largely listed as inhibitors. 1.2% of 300,000 active. AID 540256; calls by dose curve; tested in HEK293 cells; further: potency means the concentration at half of the fitted maximal effect; on the % scale 0 is the no-effect control and ±100 the full control effect; nearly all actives have a fitted effect of over 50% in size
FMDV inh: foot and mouth disease virus antiviral activity. 1.2% of 410,000 active. AID 1159524. Potency, µM (top dose mostly 57.9 µM), inactives show at the top dose activity change, negative = inhibition, most hits filed as inhibitors. FMDV antiviral cell-based qHTS; calls by dose curve; tested in HEK293T cells; further: read-out not given here; potency means the concentration at half of the fitted maximal effect; on the % scale 0 is the no-effect control and ±100 the full control effect; nearly all actives have a fitted effect of over 45% in size
Cycloheximide cs: counter-screen hit for Shiga toxin inhibitors, cycloheximide | 12% of 300,000 active | cell reporter, cycloheximide protein synthesis inhibition counterscreen | AID 2314 | max response, %; in the data active means max response mostly above about 13%, no sharp cut-off; inactive means mostly below about 14%; further: read at 38.3 µM for the half of the compounds with a filed dose; 0% is about no effect
* = called active by the depositor; ? = inconclusive; · = no result given; + = active, no number; [ ] = remark or other dose.

SMILES	Marburg entry inh	Shiga inhibitor	HCV inhibitor	LASV entry inh	FMDV inh	Cycloheximide cs
COC(=O)c1c(NC(=O)C2COc3ccccc3O2)sc2c1CCN(C(C)=O)C2 (stereo unspecified)	-4.5%	-12.5	?	?	35.5µM*	6.4
CCOc1cc(/C=C2\CN(CC)C/C(=C\c3ccc(O)c(OCC)c3)C2=O)ccc1O	4.47µM*	2.9	4.47µM*	5.01µM*	10µM*	23.5*
CC(C)(C)C(=O)Nc1ccc(-c2cc3cc(Cl)ccc3o2)cc1	2.0%	124.4*	-2.8%	·	6.9%	80.9*
COc1cccc(NC(=O)/C=C/c2ccc([N+](=O)[O-])cc2)c1	?	47.0*	?	-23.4%	24.7%	39.2*
Cc1ccc(SCC(=O)NCc2ccco2)cc1	-10.5%	39.6	8.4%	15.6%	27.8%	17.1*
COc1ccc(/C=C2\SC(=S)N(CCC(=O)Nc3cccc(O)c3)C2=O)cc1OC	18.0%[46.1 µM]	14.7	-22.5%	11.0%[46.1 µM]	5.9%	0.9
COc1cc2c(cc1OC)C1C(=O)c3ccc4c(c3OC1CO2)CC(C(C)C)O4 (stereo unspecified)	3.55µM*	·	?	?	?	·
CC(Sc1nc2cc([N+](=O)[O-])ccc2n1-c1ccc(F)cc1)C(=O)NCc1ccc2c(c1)OCO2 (stereo unspecified)	?	-15.5	?	?	-2.1%	-3.9
Cc1cccc(NC(=O)c2n[nH]c([N+](=O)[O-])c2Br)c1C	?	67.3*	-16.8%	?	-70.2%	21.5*
O=C(CCCOc1ccccc1)N1CCN(c2ccccn2)CC1	?	114.9*	-1.8%	?	-10.8%	26.8*
CC1CC(C(F)F)n2nc(C(=O)Nc3sc4c(c3C#N)CCC(C(C)(C)C)C4)nc2N1 (stereo unspecified)	-0.6%[46.1 µM]	1.2	-0.6%	9.6%	-18.6%	-1.9
COc1ccc(C(=O)Nc2ccc3nc(C)c(C)nc3c2)cc1	·	129.3*	?	·	41.4%	39.0*
CCc1ccc(-n2c(SC(CC)C(=O)N(CC)CC)nc3n[nH]c(C)c3c2=N)cc1 (stereo unspecified)	·	·	·	-16.0%[46.1 µM]	?	·
CC1CCCN(C(=O)c2sc3cc([N+](=O)[O-])ccc3c2Cl)C1 (stereo unspecified)	-17.2%	84.8*	?	-18.8%	0.0%	32.1*
COc1ccc(OC)c(C(c2nnnn2CCc2ccccc2)N2CCN(c3ccccc3)CC2)c1 (stereo unspecified)	?	1.3	?	10µM*	18.1%	-2.3
COc1cc(OC)cc(C(=O)N[C@H](C(=O)NCc2ccccc2)C(C)C)c1	-18.8%[46.1 µM]	-3.4	?	-16.7%[46.1 µM]	-0.5%	-1.0
COc1ccc(Cn2c(CCC(=O)Nc3ccc(Br)c(C)c3)nc3cccnc32)cc1	1.2%[46.1 µM]	·	·	-12.4%[46.1 µM]	-15.8%	·
COc1ccc(NC(=O)c2ccccc2)cc1	·	·	0.562µM*	·	51.5%	·
O=C(NC1CCCC1)c1cn(C2CCN(Cc3cccc4cccnc34)CC2)nn1	·	·	·	·	-7.4%	·
COc1cccc(CSc2nc3ccccc3[nH]2)c1	?	68.1	-16.9%	-13.4%	0.0%	29.9*
Cn1cccc1C(=O)NC1CCCCCC1	·	·	-0.5%	·	33.3%	·
Oc1ccc(/C=N/N=C/c2ccc(O)c(O)c2)cc1O	?	21.0*	-3.0%	?	4.2%	22.6*
CCOc1ccc(NC(=S)N2CCCC2)cc1	11.2%[46.1 µM]	19.9	5.8%	11.8%[46.1 µM]	8.8%	17.7
CCOC(=O)c1c(C)n2c3c(cc(C)cc13)CCC2	?	11.6	10µM*	-1.9%	3.5%	6.7
O=C(/C=C\Nc1ccc2c(c1)OCO2)c1cccs1	?	66.5*	5.7%	?	10µM*	6.9*
SMILES	Marburg entry inh	Shiga inhibitor	HCV inhibitor	LASV entry inh	FMDV inh	Cycloheximide cs
CC(=O)Nc1nc(C)c(-c2nc3ccc([N+](=O)[O-])cc3[nH]2)s1	·	36.6	5.9%	·	1.0%	16.8*
C=CCSc1nnc(NC(=O)CCNC(=O)c2ccco2)s1	5.2%[46.1 µM]	23.3	10.7%	-1.3%	33.4%	-0.5
CCOc1cc(-c2c(C#N)c(N)nc3c2CCc2ccccc2-3)ccc1O	?	10.7	?	?	?	-2.8
OC(Cc1nc2ccccc2[nH]1)c1ccccc1Cl (stereo unspecified)	-7.5%	107.5*	16.3%	9.4%	·	48.8*
COc1ccc(NC(=O)NC2CCCc3ccccc32)cc1 (stereo unspecified)	?	18.7	-12.9%	?	13.1%	15.8*
Cc1ccc(NC(=O)CN(C)Cc2cccs2)cc1Cl	1.7%[46.1 µM]	21.8	-12.4%	6.5%	26.8%	15.7*
Brc1ccc(-c2ncc(-c3ccccc3)cn2)cc1	?	135.9*	9.7%	?	-13.7%	45.8*
COc1ccc([C@H]2CC(=O)C=C(c3cc(C)ccc3F)C2)cc1	·	·	-24.3%	·	-17.7%	·
COC(=O)CNC(=O)C1CC(=O)N(CCc2ccc(F)cc2)C1 (stereo unspecified)	2.3%	-3.8	16.0%	-1.2%	-14.5%	-3.2
COCCOC(=O)C1=C(C)NC2=C(C(=O)CC(c3cccs3)C2)C1c1ccsc1 (stereo unspecified)	?	-6.7	-9.5%	?	-1.7%	-3.8
COc1ccc(/C=N\NC(=S)SCN2C(=O)C3CCC(C)(C2=O)C3(C)C)cc1 (stereo unspecified)	0.6%	·	16.2%	-20.0%	3.5%	·
COc1cc(/C=C2\N=C(c3ccccc3)NNC2=O)cc(OC)c1OC	?	-5.7	4.9%	?	3.3%	-5.4
O=C(COC(=O)c1ccccn1)c1ccc(Br)cc1	15.2%	30.3	-1.2%	7.0%	7.4%	17.8
CN(C)/C=C1\C(=O)ON=C1c1ccccc1	0.7%[46.1 µM]	-16.5	18.2%	2.3%	-20.0%	-3.0
O=C(CCCCCn1c(=O)[nH]c2ccsc2c1=O)N1CCCCC1	26.0%[46.1 µM]	0.6	7.1%	5.8%	0.0%	-1.3
O=C(Nc1ccc(N2CCOCC2)c2nonc12)C1CCCC1	8.9%	37.0	0.3%	-3.8%	23.4%	18.3*
O=S(=O)(N/N=C/c1ccccc1OCc1ccc(Cl)cc1)c1ccccc1	?	+	?	-12.1%	61.8%	23.0*
O=C(O)/C=C/C(=O)c1ccc2c(c1)CCc1ccccc1-2	·	·	12.6µM*	·	?	·
COc1ccc(CNC(=O)c2sc3nc4n(c(=O)c3c2C)CCCC4)cc1	·	·	·	-2.1%[46.1 µM]	12.5%	·
Cn1cccc1C(=O)OCC(=O)Nc1ccc2c(c1)OCO2	10.6%[46.1 µM]	64.4*	8.5%	8.2%	33.8%	32.9*
COc1cccc(/C=N/NC(=O)CN2CC(c3ccccc3)CC2=O)c1O (stereo unspecified)	?	40.2*	17.9%	?	24.4%	33.6*
NC(=O)COc1ccc(/C=C2\C(=O)ON=C2c2ccccc2)cc1	?	·	6.1%	22.7%	25.1µM*	·
O=C(CCCOc1ccccc1)Nc1ccc(Cl)c(S(=O)(=O)N2CCOCC2)c1	?	·	7.08µM*	17.8µM*	28.2µM*	·
Cc1cc2cc3c(cc2nc1SCC(=O)N1CCCC1)OCCO3	?	-3.3	-27.5%	-7.0%	3.5%	-3.5
COc1cc(C2/C(=C(\O)c3ccc4c(c3)CC(C)O4)C(=O)C(=O)N2CC2CCCO2)cc(OC)c1OC (stereo unspecified)	19.8%	-3.1	29.5%	21.5%	-18.1%	-2.7
